{"source": "paper PMC4336329", "about": "(PLoS ONE, 2015)", "note": "Screen size: about 310,000 compounds; about 14,000 (4.5%) showed an effect of 50% or more. The effect is printed as a negative number. This excerpt belongs to a sample that is enriched for strong results.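 Also: peak tail current of the secondary pulse compared with the same well before compound.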", "data": [{"biological_target": "human ether-à-go-go-related gene (hERG) potassium channel (human, UniProt Q12809)", "sequence (Q12809 whole entry, looked up)": "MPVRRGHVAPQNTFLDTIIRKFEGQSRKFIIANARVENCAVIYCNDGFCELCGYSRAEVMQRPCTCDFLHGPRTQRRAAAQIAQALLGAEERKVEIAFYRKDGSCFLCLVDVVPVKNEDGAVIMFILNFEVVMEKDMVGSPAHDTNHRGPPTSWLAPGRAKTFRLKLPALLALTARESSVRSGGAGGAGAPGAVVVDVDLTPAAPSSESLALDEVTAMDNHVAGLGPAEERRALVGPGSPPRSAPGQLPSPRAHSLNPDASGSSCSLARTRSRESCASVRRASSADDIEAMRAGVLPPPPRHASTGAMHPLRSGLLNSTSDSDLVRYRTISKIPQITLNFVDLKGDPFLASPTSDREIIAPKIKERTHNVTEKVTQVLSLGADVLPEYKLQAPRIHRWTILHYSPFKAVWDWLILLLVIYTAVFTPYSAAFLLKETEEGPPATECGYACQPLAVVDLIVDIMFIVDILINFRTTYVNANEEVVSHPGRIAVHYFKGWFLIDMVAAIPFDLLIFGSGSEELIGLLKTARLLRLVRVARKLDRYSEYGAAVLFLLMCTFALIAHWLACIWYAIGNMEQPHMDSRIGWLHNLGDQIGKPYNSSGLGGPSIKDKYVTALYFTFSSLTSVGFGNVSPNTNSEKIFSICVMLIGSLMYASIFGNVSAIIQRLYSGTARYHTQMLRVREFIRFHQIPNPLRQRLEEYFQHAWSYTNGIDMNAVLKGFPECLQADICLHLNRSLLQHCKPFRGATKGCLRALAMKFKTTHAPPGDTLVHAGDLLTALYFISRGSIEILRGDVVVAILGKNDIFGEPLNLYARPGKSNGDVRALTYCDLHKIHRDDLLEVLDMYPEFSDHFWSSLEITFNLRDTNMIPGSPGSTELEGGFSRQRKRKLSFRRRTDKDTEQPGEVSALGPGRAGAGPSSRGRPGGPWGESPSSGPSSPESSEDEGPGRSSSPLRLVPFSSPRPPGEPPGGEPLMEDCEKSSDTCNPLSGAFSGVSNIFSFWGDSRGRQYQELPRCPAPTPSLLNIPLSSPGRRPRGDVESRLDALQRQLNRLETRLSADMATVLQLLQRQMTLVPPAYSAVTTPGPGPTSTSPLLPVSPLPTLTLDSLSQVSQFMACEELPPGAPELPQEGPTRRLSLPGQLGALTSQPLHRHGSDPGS", "assay": "primary screen, population patch clamp on CHO cells stably expressing hERG; higher = less effect of the substance", "units": {"hERG current change (%, negative = inhibition) at 10uM": "%"}, "values": [{"compound": "N#CC1(N2CCN(C(=O)c3ccccc3)CC2)CCCCC1", "hERG current change (%, negative = inhibition) at 10uM": 30.1}, {"compound": "COc1ccc2[nH]c3c(=O)n(CCc4ccccc4)cnc3c2c1", "hERG current change (%, negative = inhibition) at 10uM": -6.62}, {"compound": "CCOc1ccc2oc(-c3ccccc3)c(C(=O)N3CCN(C)CC3)c2c1", "hERG current change (%, negative = inhibition) at 10uM": -9.67}, {"compound": "Cn1cc(Cl)c(C(=O)NNC(=S)NC2CCCCC2)n1", "hERG current change (%, negative = inhibition) at 10uM": 15.4}, {"compound": "Cc1cccc(-c2nc(=S)c3c(n2Cc2ccco2)CCCC3)c1", "hERG current change (%, negative = inhibition) at 10uM": 7.14}, {"compound": "COc1ccc(-c2cc(-c3ccccc3)nc3ncnn23)cc1", "hERG current change (%, negative = inhibition) at 10uM": -56.4}, {"compound": "COCCN=C1Sc2nc3c(C)cccc3cc2CN1Cc1ccco1", "hERG current change (%, negative = inhibition) at 10uM": 8.49}, {"compound": "COc1ccccc1NS(=O)(=O)c1cccc(NC(=O)c2nc3nc(C)cc(C)n3n2)c1", "hERG current change (%, negative = inhibition) at 10uM": -55.2}, {"compound": "COc1ccc(NC(=O)CN2CCN(CC(=O)Nc3ccccc3Cl)CC2)cc1", "hERG current change (%, negative = inhibition) at 10uM": -74.1}, {"compound": "CC1CCCN(C(=O)CSc2nnc3n(C4CCCC4)c(=O)c4ccccc4n23)C1", "note": "(stereo not drawn)", "hERG current change (%, negative = inhibition) at 10uM": -62.7}, {"compound": "O=C(Nc1ccc(CN2CCCCC2)cc1)c1ccc(Br)o1", "hERG current change (%, negative = inhibition) at 10uM": -33}, {"compound": "Cc1sc(N)c(C(=O)c2ccccc2Cl)c1C", "hERG current change (%, negative = inhibition) at 10uM": 3.8}, {"compound": "CCCCCCCNC(=O)C1(CC2CC(c3ccc(Cl)cc3)=NO2)CCN(C(=O)C2(C)CC2)CC1", "note": "(stereo not drawn)", "hERG current change (%, negative = inhibition) at 10uM": -55.8}, {"compound": "COc1ccc([C@H]2CC(=O)C=C(c3cccc(OC)c3)C2)cc1", "hERG current change (%, negative = inhibition) at 10uM": -82.1}, {"compound": "Cc1cccc(OCC(=O)Nc2cc(S(=O)(=O)N3CCCCC3)ccc2N2CCN(C)CC2)c1", "hERG current change (%, negative = inhibition) at 10uM": -63}, {"compound": "O=C(Cn1c(=O)[nH]c2ccccc2c1=O)N1CCN(Cc2ccc3c(c2)OCO3)CC1", "hERG current change (%, negative = inhibition) at 10uM": 0.172}, {"compound": "CCS(=O)(=O)N1CCC(C(=O)N2CCC3(CC2)OCCO3)CC1", "hERG current change (%, negative = inhibition) at 10uM": 6.65}, {"compound": "Cc1ccc(/C=C/C(=O)OCC(=O)NCc2ccc(Cl)cc2)o1", "hERG current change (%, negative = inhibition) at 10uM": -13.9}, {"compound": "O=C(CNCc1ccco1)Nc1cc(S(=O)(=O)N2CCOCC2)ccc1N1CCCC1", "hERG current change (%, negative = inhibition) at 10uM": -14.4}, {"compound": "Cc1ccc2[nH]c3c(=O)n(CCN4CCOCC4)cnc3c2c1", "hERG current change (%, negative = inhibition) at 10uM": -17.5}, {"compound": "O=C(COC(=O)Cc1cn2ccsc2n1)NCc1ccc2c(c1)OCO2", "hERG current change (%, negative = inhibition) at 10uM": -15.2}, {"compound": "Cc1ccc(Cl)cc1N1CCN(C(=O)c2cc3c(=O)[nH]c4ccccc4c3n2C)CC1", "hERG current change (%, negative = inhibition) at 10uM": 8.91}, {"compound": "COCC(C)NC(=O)CSc1nc2ccccc2n1CCc1ccccc1", "note": "(stereo not drawn)", "hERG current change (%, negative = inhibition) at 10uM": -8.53}, {"compound": "COc1ccc(CNC(=O)C2CCN(C(=O)[C@@H]3Cc4ccccc4CN3)CC2)cc1", "hERG current change (%, negative = inhibition) at 10uM": -24.8}, {"compound": "OCCNc1ncnc2c1c(-c1ccccc1)c(-c1ccccc1)n2Cc1ccco1", "hERG current change (%, negative = inhibition) at 10uM": -44.9}, {"compound": "O=C(NCC(c1ccco1)N1CCCC1)c1ccc(Cl)cc1", "note": "(stereo not drawn)", "hERG current change (%, negative = inhibition) at 10uM": -22.8}, {"compound": "CC(=O)NC(Cc1ccc(F)cc1)C(=O)NC1CCN(c2nnnn2-c2ccccc2)CC1", "note": "(stereo not drawn)", "hERG current change (%, negative = inhibition) at 10uM": -41}, {"compound": "COc1cc(N/C(N)=N/c2nc(C)cc(C)n2)cc(OC)c1", "hERG current change (%, negative = inhibition) at 10uM": -49.8}, {"compound": "COc1ccc2nc(NC(=O)C3CCN(S(=O)(=O)c4cccc5nsnc45)CC3)sc2c1", "hERG current change (%, negative = inhibition) at 10uM": 0.473}, {"compound": "CCn1c(SC/C=C/c2ccccc2)nnc1-c1cnccn1", "hERG current change (%, negative = inhibition) at 10uM": -14.7}, {"compound": "CN1CCN(CC(=O)N2c3ccccc3Sc3ccccc32)CC1", "hERG current change (%, negative = inhibition) at 10uM": -13.7}, {"compound": "Cc1cc(C(=O)NC2CCCc3ccccc32)ccc1[N+](=O)[O-]", "note": "(stereo not drawn)", "hERG current change (%, negative = inhibition) at 10uM": 9.18}, {"compound": "O=C(O)c1ccccc1C(=O)c1ccc(N2CCCC2)c([N+](=O)[O-])c1", "hERG current change (%, negative = inhibition) at 10uM": 13.8}, {"compound": "O=C(OCC(=O)N1CCN(C(=O)c2ccco2)CC1)c1ccc(Cl)c(Cl)c1", "hERG current change (%, negative = inhibition) at 10uM": -62.9}, {"compound": "CCN1CCN(CC(O)COc2cccc(OC)c2)CC1.Cl", "note": "(stereo not drawn)", "hERG current change (%, negative = inhibition) at 10uM": 3.43}, {"compound": "CC(C)(C)c1ccc(OC(=O)c2ccc3snnc3c2)cc1", "hERG current change (%, negative = inhibition) at 10uM": 20.4}, {"compound": "Cc1ccc(CSc2nc3c(c(=O)[nH]2)C(c2ccncc2)C2=C(CCCC2=O)N3)cc1", "note": "(stereo not drawn)", "hERG current change (%, negative = inhibition) at 10uM": 9.42}, {"compound": "COc1ccc(-c2ocnc2C(=O)NCc2nn(-c3ccccc3)nc2C)cc1", "hERG current change (%, negative = inhibition) at 10uM": 5.05}, {"compound": "O=C(Cc1ccccc1)NCC(=O)N1CCCCCC1", "hERG current change (%, negative = inhibition) at 10uM": 9.71}, {"compound": "OC(c1ccc(F)cc1)(c1ccc(F)cc1)[C@@H]1CCCN1", "hERG current change (%, negative = inhibition) at 10uM": 7.57}, {"compound": "CCOC(=O)CC1COCCN1C(=O)c1cc(COc2ccc(F)cc2Cl)on1", "note": "(stereo not drawn)", "hERG current change (%, negative = inhibition) at 10uM": -23.2}, {"compound": "COc1nnc(-c2ccc(C)c(S(=O)(=O)N(C)C)c2)c2ccccc12", "hERG current change (%, negative = inhibition) at 10uM": -77.6}, {"compound": "CC(CCc1ccccc1)NCc1ccc(Cl)cc1Cl.O=C(O)C(=O)O", "note": "(stereo not drawn)", "hERG current change (%, negative = inhibition) at 10uM": -31.5}, {"compound": "CCCn1c2ccccc2c2cnn(CC(=O)NC3CCCCC3)c(=O)c21", "hERG current change (%, negative = inhibition) at 10uM": 2.23}, {"compound": "CC(=O)Nc1ccc(/C=N/N2C(=O)NC(C)(c3ccc(OC(F)F)cc3)C2=O)cc1", "note": "(stereo not drawn)", "hERG current change (%, negative = inhibition) at 10uM": -10.5}, {"compound": "OCCN(CC#CC(O)(c1ccccc1)c1ccccc1)CCO", "hERG current change (%, negative = inhibition) at 10uM": 5.56}, {"compound": "Cc1ccc(C(=O)CSc2nnnn2C(C)C)c(C)c1", "hERG current change (%, negative = inhibition) at 10uM": -3.38}, {"compound": "CCC(C)(C)NCC(=O)Nc1ccc(OC(F)(F)F)cc1", "hERG current change (%, negative = inhibition) at 10uM": -32.7}, {"compound": "Cc1cc(CNC(=O)CC2C(=O)NCCN2Cc2ccc(-c3ccccc3)cc2)nn1C", "note": "(stereo not drawn)", "hERG current change (%, negative = inhibition) at 10uM": -4.68}, {"compound": "Cc1cc(S(=O)(=O)N2CCN(c3ccccc3C)CC2)ccc1F", "hERG current change (%, negative = inhibition) at 10uM": 1.78}, {"compound": "COc1nnc(-c2ccc(C)cc2)c2ccccc12", "hERG current change (%, negative = inhibition) at 10uM": 5.93}, {"compound": "COc1ccc(N2CCN(C(=O)c3cc(-c4ccc(F)cc4)[nH]c3C)CC2)cc1", "hERG current change (%, negative = inhibition) at 10uM": -67.4}, {"compound": "COc1cc(C(=O)OCCC(C)C)cc(OC)c1O", "hERG current change (%, negative = inhibition) at 10uM": -1.55}, {"compound": "CSc1ccc(-c2nc(CSCC(=O)NCCCN3CCCC3=O)c(C)o2)cc1", "hERG current change (%, negative = inhibition) at 10uM": -14.4}, {"compound": "Cc1cccc(OCC(=O)O/N=C(\\N)Cc2ccc([N+](=O)[O-])cc2)c1", "hERG current change (%, negative = inhibition) at 10uM": -32.5}, {"compound": "Cc1ccc(C)c(COc2coc(CN3CCN(C(=O)c4ccco4)CC3)cc2=O)c1", "hERG current change (%, negative = inhibition) at 10uM": -100}, {"compound": "CN(C(=O)COC(=O)c1ccc2c(c1)NC(=O)CS2)C1CCS(=O)(=O)C1", "note": "(stereo not drawn)", "hERG current change (%, negative = inhibition) at 10uM": 31.3}, {"compound": "CC(=O)c1c(C)oc2ccc(N(C(C)=O)S(=O)(=O)c3cccc([N+](=O)[O-])c3)cc12", "hERG current change (%, negative = inhibition) at 10uM": 8.76}, {"compound": "COc1ccc(N(CC(=O)Nc2ccc(C)cn2)S(=O)(=O)c2c(C)noc2C)cc1", "hERG current change (%, negative = inhibition) at 10uM": -24.8}, {"compound": "CCOc1ccc(/C(O)=C2/C(=O)C(=O)N(c3ncccn3)C2c2ccccc2)cc1", "note": "(stereo not drawn)", "hERG current change (%, negative = inhibition) at 10uM": -4.75}]}]}
